A selection: hits, their analogues and other compounds. The true share with any hit is near 21%.
DT40 TDP1 no CPT: qHTS for Inhibitors of human tyrosyl-DNA phosphodiesterase 1 (TDP1): qHTS in cells in absence of CPT | DT40 Tdp1-/- hTDP1 cells, no CPT, ATP luminescence, 48 h | Potency, µM (series often up to 46.2 µM), without a hit: at the top dose activity change, negative = growth inhibition, most hits filed as inhibitors | 15% of 420,000 active | AID 686978, 2013; further: potency means the concentration at half of the fitted maximal effect; nearly all actives have a fitted effect of over 55% in size
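No-CPT arm: Tdp1-/-;hTDP1 DT40 cells (400/well) plus compounds, incubated ≥48 hr at 37 °C. Readout CellTiter-Glo luminescence.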
ELG1 repair inh: qHTS screen for small molecules that inhibit ELG1-dependent DNA repair in human embryonic kidney (HEK293T) cells expressing luciferase-tagged ELG1; AID 504467, 2011; HEK293T ELG1-luciferase reporter, luminescence, 16 h; DNA damage induced by 5-fluorouridine; 2.3% of 330,000 active; Potency, µM (titrated, usually from 46.1 µM), inactives show at the top dose activity change, negative = inhibition, hits mostly inhibitors; further: potency means the concentration at half of the fitted maximal effect; nearly all actives have a fitted effect of over 55% in size
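Reporter activity after DNA damage by 5-fluorouridine is monitored. Compound-treated cells incubate 16 hr at 37 °C, then ONE-Glo is added for 30 min before luminescence reading.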
TDP1 cell CPT: qHTS for Inhibitors of human tyrosyl-DNA phosphodiesterase 1 (TDP1): qHTS in cells in presence of CPT | chicken DT40 Tdp1-/-;hTDP1 cells + 20 nM CPT, ATP luminescence, 48 h | Potency, µM (doses to about 46.2 µM), for the others: at the top dose activity change, negative = growth inhibition, actives largely listed as inhibitors | 12% of 420,000 active | AID 686979, 2013; further: potency means the concentration at half of the fitted maximal effect; nearly all actives have a fitted effect of over 55% in size
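Chicken DT40 Tdp1-/- cells stably complemented with human TDP1 were seeded at 400 cells/well in medium containing 20 nM camptothecin, exposed to pin-transferred compounds, and grown at 37 °C for at least 48 hr. Viability was read as ATP luminescence.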
RORg inh: qHTS for inhibitors of ROR gamma transcriptional activity. Nuclear receptor ROR-gamma (Mus musculus), P51450. Drosophila S2 Gal4-RORgamma UAS-luciferase reporter, 20 h. Potency, µM (top dose mostly 53.6 µM), inactives show at the highest dose activity change, negative = inhibition, usual class: inhibitors. 5.4% of 310,000 active; further: potency means the concentration at half of the fitted maximal effect; nearly all actives have a fitted effect of over 60% in size
Target sequence (P51450 whole entry, looked up, the tested form may be a part): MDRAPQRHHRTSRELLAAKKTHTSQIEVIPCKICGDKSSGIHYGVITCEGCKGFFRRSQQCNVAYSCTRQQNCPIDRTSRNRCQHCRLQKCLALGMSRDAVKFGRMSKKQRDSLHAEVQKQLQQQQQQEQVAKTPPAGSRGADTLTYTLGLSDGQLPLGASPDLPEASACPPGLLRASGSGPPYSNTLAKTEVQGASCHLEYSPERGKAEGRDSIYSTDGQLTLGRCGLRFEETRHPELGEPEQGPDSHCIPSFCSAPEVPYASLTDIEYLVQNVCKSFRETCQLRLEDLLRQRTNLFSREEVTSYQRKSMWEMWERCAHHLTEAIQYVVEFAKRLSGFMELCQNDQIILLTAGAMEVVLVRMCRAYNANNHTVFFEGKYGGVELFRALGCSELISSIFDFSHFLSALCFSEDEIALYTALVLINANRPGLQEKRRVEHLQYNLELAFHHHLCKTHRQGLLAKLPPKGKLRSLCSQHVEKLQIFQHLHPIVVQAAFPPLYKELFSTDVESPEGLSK
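Stable Schneider cell line, Gal4 DNA-binding domain fused to ROR gamma, UAS-luciferase. Cmpd 1 hr RT → CuSO4 700 uM final → 20 hr RT → luciferase reagent 10 min → luminescence.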
VP16 counter: VP16 counterscreen qHTS for inhibitors of ROR gamma transcriptional activity | Potency, µM (series often up to 53.6 µM), without a hit: top-dose activity, negative = inhibition, hits mostly inhibitors | AID 2546, 2010 | Drosophila S2 Gal4-VP16 UAS-luciferase, luminescence, 20 h | 3.5% of 310,000 active;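 further: Gal4-VP16 expression switched on by copper sulfate through the metallothionein promoter; potency means the concentration at half of the fitted maximal effect; nearly all actives have a fitted effect of over 50% in size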
IL1B secr inh: qHTS for Inhibitors of Inflammasome Signaling: IL-1-beta AlphaLISA Primary Screen; 4.7% of 360,000 active; THP-1 LPS/ATP IL-1B secretion, AlphaLISA, 16 h; hits give low values; activity change, % at 57.5 µM; AID 743279, 2014; in the data active means activity change below about -50%; inconclusive means mostly about -30% to -49%
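THP-1 cells pretreated 1 hr with compounds (up to 57.5 uM final), then stimulated with LPS (250 ng/mL final) plus ATP (1.25 mM final); secreted IL-1B measured by AlphaLISA after 16 hr, decreased signal indicating inhibition.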
* = called active by the depositor; u = inconclusive; x = no result given; [ ] = remark or other dose. Unless noted, the call rests on the fitted dose curve; in most records, active means well fitted curve in the direction sought with a large enough effect; inconclusive means small, poorly fitted or top-dose-only effect, or another doubt; inactive means no such curve, though single readings can be large; an effect the other way counts as inactive or inconclusive. On the % scale 0 is the no-effect control and ±100 the full control effect.

SMILES	DT40 TDP1 no CPT	ELG1 repair inh	TDP1 cell CPT	RORg inh	VP16 counter	IL1B secr inh
COc1ccc(C(c2nnnn2-c2ccc3c(c2)OCCO3)N2CCN(C/C=C/c3ccccc3)CC2)cc1 (configuration not stated)	16.4µM*	x	16.4µM*	x	x	u
O=C(NCc1ccccc1Cl)c1cccc(NC(=O)c2ccccc2)c1	-25.5%	u	-0.2%	21.7%	-12.0%	-11.1
COc1ccc(/C=C2\CCc3c2nc2ccccc2c3C(=O)O)cc1OC	-25.0%	u	-18.9%	8.91µM*	11.2µM*	0.0
CC(NCc1ccccc1Cl)C(=O)Nc1ccc(S(=O)(=O)N2CCCC2)cc1 (configuration not stated)	u	-7.3%	u	0.8%	-3.3%	-3.1
COc1cc2c(cc1O)CCN(C(=O)CSc1nncn1C)[C@@H]2C	3.5%	19.8%	-14.8%	x	x	17.8
Cc1ccc(Cn2c(C)c3cnn(CC(=O)NC4CCCC4)c(=O)c3c2C)cc1	u	u	u	-24.4%	u	19.4
O=C(CCc1ccccc1)Nc1cccc(S(=O)(=O)N2CCOCC2)c1	u	-19.4%	u	x	x	-2.5
CCOC(=O)Nc1ccc2c(CN3C(=O)NC(CC)(CC)C3=O)cc(=O)oc2c1	u	u	u	34.9%	6.0%	0.5
CN1CCN(C(c2cccc(Br)c2)c2sc3nc(-c4ccco4)nn3c2O)CC1 (configuration not stated)	-22.3%	x	3.7%	x	x	x
Cc1ccccc1NC(=O)C1C(=O)Nc2ccccc2C(=O)N1Cc1ccccc1 (configuration not stated)	-18.4%	x	-19.5%	x	x	0.4
NC(=O)NC(CC(=O)Nc1cccnc1)c1cccc(Br)c1 (configuration not stated)	-12.3%	10.2%	8.7%	11.5%	-9.2%	14.5
O=C(C1CCCN(S(=O)(=O)c2cccc3nsnc23)C1)N1CCN(c2ccccc2F)CC1 (configuration not stated)	14.6µM*	x	18.4µM*	x	x	x
O=[N+]([O-])c1nc2ccccc2[nH]1	-28.0%	x	-8.1%	x	x	41.7
CC(CCc1ccccc1)NC(=O)CN(C)Cc1ccc(F)cc1 (configuration not stated)	u	-9.9%	-6.8%	1.5%	-3.1%	-12.0
CN(C)c1ccc(C(C(=O)NCC2CCCO2)N(Cc2ccccc2)C(=O)c2snc(C(N)=O)c2N)cc1 (configuration not stated)	18.4µM*	11.6µM*	10.3µM*	7.4%	-3.0%	-11.1
Cc1cc(C(=O)NC2CCCc3c2cnn3-c2ccccc2F)nc(C)n1 (configuration not stated)	u	13µM*	u	-1.1%	-9.2%	-13.5
CCCC(=O)NC(=S)Nc1cccc(Cl)c1N1CCCCC1	u	-7.9%	u	0.631µM*	1µM*	64.1
COc1ccc(NC(=O)CC2C(=O)N(c3ccccc3)C(=O)N2CCc2sccc2C)cc1 (configuration not stated)	16.4µM*	x	u	x	x	x
CC(=O)N1CC[n+]2c(-c3ccc(Cl)cc3)csc21	23.1µM*	-0.8%	25.9µM*	-2.8%	2.5%	-1.8
Cc1ccc(OCc2cc(C(=O)NCc3cnn(-c4cccc(F)c4)c3)no2)cn1	u	2.0%	u	41.9%	23.0%	13.1
O=C(NCCc1ccccc1)c1ccc(-c2ccc(F)cc2)o1	-5.7%	11.7%	3.2%	11.1%	0.9%[10 µM]	-53.6*
CCCCC1CC2=C(C(=O)OC(C)(C)O2)C(c2ccc(F)cc2)O1 (configuration not stated)	-16.0%	x	4.3%	x	x	11.4
CCc1ccc(NC(=O)CSc2nncn2-c2cccnc2)cc1	-14.1%	u	27.0%	u	4.8%	-4.0
Cc1cc2c(cc1C)-n1nnnc1C(N1CCN(c3ccccc3F)CC1)C(=O)N2 (configuration not stated)	18.4µM*	x	18.4µM*	x	x	7.3

Source: PubChem BioAssay (National Center for Advancing Translational Sciences (NCATS))
